Out of some 16,000 compounds screened, about 5,800 (36%) were called active. Another 23% or so got no clear call; they are omitted. The list shows a part of the results. A number with no mark means an inactive call. Calls come from the whole dose curve; as a rule, active = well fitted curve in the direction sought with a large enough effect; inconclusive = small, poorly fitted or top-dose-only effect, or effect the other way; inactive = no such curve, though single readings can be large or run the other way.
% is set by controls: 0 for no effect and ±100 for the full control effect.

In this assay the target is Cytochrome P450 2C19 (Homo sapiens) (UniProt P33261). Nature of the assay: Cytochrome panel assay with activity outcomes. To be noted: recombinant CYP, pro-luciferin dealkylation, luminescence, p450-cyp2c19; series mostly up to 57.1 µM; activity, negative = inhibition: at the top concentration.
Sequence of Cytochrome P450 2C19 (Homo sapiens) (P33261 whole entry, looked up): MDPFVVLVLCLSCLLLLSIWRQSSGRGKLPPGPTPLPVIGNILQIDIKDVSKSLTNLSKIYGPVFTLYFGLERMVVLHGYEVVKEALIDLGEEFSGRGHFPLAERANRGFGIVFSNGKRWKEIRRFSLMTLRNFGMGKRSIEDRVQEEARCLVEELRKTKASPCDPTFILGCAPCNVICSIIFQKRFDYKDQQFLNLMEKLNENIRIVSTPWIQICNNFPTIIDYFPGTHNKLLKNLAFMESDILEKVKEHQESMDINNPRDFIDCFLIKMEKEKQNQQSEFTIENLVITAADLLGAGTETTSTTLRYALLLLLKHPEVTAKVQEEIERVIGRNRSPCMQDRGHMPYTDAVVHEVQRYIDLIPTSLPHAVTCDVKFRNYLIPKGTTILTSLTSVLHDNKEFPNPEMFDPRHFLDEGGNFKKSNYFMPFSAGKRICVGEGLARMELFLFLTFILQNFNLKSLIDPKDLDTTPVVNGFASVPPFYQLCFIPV
In the case of `Cc1noc(C)c1-c1ccc2ncnc(N3CCOCC3)c2c1`, the “activity, negative = inhibition” value was -43.8%.
`CCOc1ccc(C2=[N+]([O-])C(C)(C)N(O)C2(C)C)cc1`: the “activity, negative = inhibition” value was 2.26%. For `Nc1nc(SCc2ccccc2[N+](=O)[O-])c2[nH]cnc2n1`, the AC50 was 1 µM (active).
With `CNc1csc(C)c(C)c1=O`, the AC50 is 28.2 µM (active).
With `Cc1nnc(-c2cnn(-c3ccccc3)c2N)n1Cc1ccc(F)cc1`, the AC50 is 17.8 µM (active).
Same read-out and setting: for `COCC(=O)N1CCC[C@@]2(CCN(Cc3ccccc3OC)C2)C1` the value was “inactive”; for `CSc1nc(Oc2ccc(F)cc2)c2ccccc2n1`, 7.08 µM (active).
For the compound `CCCCC(=O)Nc1cc(OCC)c(NC(=O)c2ccccc2[N+](=O)[O-])cc1OCC`, the “activity, negative = inhibition” value is -2.64%.
`Cc1ccc(SCc2[nH]nc3c2C(C(C)C)C(C#N)=C(N)O3)cc1` (stereo unspecified): the AC50 was 3.16 µM (active).
With `O=C(Nc1ccc(-c2nc3ccccc3o2)cc1)c1ccc(N2CCOCC2)c([N+](=O)[O-])c1`, the AC50 was 5.01 µM (active).
`COCC(=O)N1CCC2(CCN(Cc3ccccc3OC)CC2)CC1`: the “activity, negative = inhibition” value is 15.4%.
Turning to `CN(C)C(=O)c1ccc(-c2cncnc2NCc2ccccc2)cc1`, the “activity, negative = inhibition” value was -10.8%.
For the compound `CC(C)NC[C@H](O)COc1cccc2ccccc12`, the “activity, negative = inhibition” value is 0.306%.
With `CCNc1ncc2nc(CCc3ccccc3)c(=O)n(C3CC3)c2n1`, the AC50 was 6.31 µM (active).
Regarding `CCn1c(SCC(=O)c2ccccc2)nnc1-c1cccs1`, the AC50 was 0.794 µM (active).
As for `Cc1cc(C)c(S(=O)(=O)NNC(=O)C2CCN(Cc3ccccc3)CC2)c(C)c1`, the “activity, negative = inhibition” value is -18.9%.
Still for that read-out and setting: for `O=C(O)c1ccccc1NCn1c(=S)sc2ccccc21` the value was -40.3% [at 11.4 µM].
Turning to `N#Cc1nc(-c2ccc(OCc3ccccc3)cc2)oc1NCCN1CCOCC1`, the AC50 is 5.62 µM (active).
Regarding `O[C@H](CCCN1CCN(c2ncc(F)cn2)CC1)c1ccc(F)cc1`, the AC50 result was “inactive”.
Regarding `CCc1nc(SCC(=O)NCCc2ccccc2)c2oc3ccccc3c2n1`, the AC50 was 0.562 µM (active).
On to `COc1ccc(-c2nc3cnc(N(C)C)nc3n(CCc3ccccc3)c2=O)cc1`, for which the “activity, negative = inhibition” value is -21.6%.
As for `CCNc1ncc2nc(-c3ccccc3)c(=O)n(C)c2n1`, the “activity, negative = inhibition” value was -12.8%.
For `Cc1ccc(-c2cc(C(=O)NCc3ccco3)c3ccccc3n2)s1`, the AC50 is 3.98 µM (active).
`CC(C)(C)NS(=O)(=O)c1ccc(NS(=O)(=O)c2ccc(F)cc2)cc1`: the “activity, negative = inhibition” value is 4.37%.
Turning to `CCOc1ccc(-n2c(SCC(=O)Nc3ccc(OC)cc3OC)nc3c(c2=O)SCC3)cc1`, the AC50 was 5.01 µM (active).
On to `O=C(Cc1cccc2ccccc12)N/N=C/c1ccc(Sc2nc3ccccc3s2)o1`, for which the AC50 is 0.891 µM (active).
`NC(N)=N/N=C(/c1ccccc1)c1ccc(O)cc1O`: the “activity, negative = inhibition” value was -16.1% [at 11.4 µM].
On to `O=C(N/N=C/c1cc([N+](=O)[O-])ccc1N1CCNCC1)c1ccc([N+](=O)[O-])cc1`, for which the “activity, negative = inhibition” value was -15.8%.
`O=C(O)c1c[nH]c2c(ccc3[nH]cc(C(=O)O)c(=O)c32)c1=O`: the activity, negative = inhibition was -8.42% [at 11.4 µM].
In the case of `COc1cccc(Cn2c(=O)c(-c3cn(C)c4ccccc34)nc3cnc(N4CCOCC4)nc32)c1`, the “activity, negative = inhibition” value was -44.4%.
As to `Nc1nc(N)nc(CCCc2nc(N)nc(N)n2)n1`, the “activity, negative = inhibition” value is 103% [at 11.4 µM].
For the compound `C#CCCCO/N=C1/C[C@@H](O)[C@@H](O)[C@@H]2[C@@H]3C(=O)N(C[C@@H]4CCCO4)C(=O)[C@H]3CC[C@@H]12`, the activity, negative = inhibition is 1.94% [at 11.4 µM].
For `CC(C)(Oc1ccc(Cl)cc1)C(=O)Nc1cccnc1`, the AC50 was 2.51 µM (active).
On to `O=[N+]([O-])c1ccc(S(=O)(=O)Cc2ccccc2)c2nonc12`, for which the AC50 was 3.16 µM (active).
`Cc1ccc(-n2ccc(=O)c(-c3ccnc(SCc4cccc(Cl)c4)n3)n2)cc1`: the AC50 was 3.55 µM (active).
The same measure, in the same setting: under `O=C(c1ccco1)N1CCC[C@@]2(CCN(c3ccccc3)C2)C1` stands 5.01 µM (active).
Regarding `COc1ccc(/C=C(\C#N)C(=O)NCC2CCCO2)cc1OC` (stereo unspecified), the “activity, negative = inhibition” value is 3.24%.
Still for that read-out and setting: for `CCOC(=O)c1cnc(-n2nc(C)cc2C)nc1NCCO` the value was -10.6%.
The AC50 is the midpoint of the concentration-response curve, whichever way the signal moves.
For the compound `Cc1ccc(C(=O)NCCNc2ccc(Cl)cc2[N+](=O)[O-])o1`, the AC50 was 7.94 µM (active).
With `CC(C)(CO)[C@H](O)C(=O)NCCCO`, the activity, negative = inhibition was -17.6% [at 25.6 µM].
On to `COC(=O)c1ccccc1NC(=O)C1CCN(C(=O)c2ccc(OC)cc2)CC1`, for which the AC50 was 14.1 µM (active).
On to `Cc1ccc(NCCC(=O)c2ccc(Cl)cc2)cc1`, for which the AC50 is 1.41 µM (active).
As for `COc1cccc(Nc2ncc(C(=O)O)c3ccccc23)c1`, the AC50 entry was “inactive”.
As for `COc1ccc(C(=O)NC2CCN(C(=S)Nc3cccc(C)c3)CC2)cc1`, the AC50 is 8.91 µM (active).
For the compound `O=C(c1ccccc1)c1ccc(OCCn2cnc3ccccc3c2=O)cc1`, the AC50 is 1.58 µM (active).
On to `ClC(Cl)(Cl)C(N1CCN(c2ccccc2)CC1)N1CCN(c2ccccc2)CC1`, for which the activity, negative = inhibition is 21% [at 11.4 µM].
For `CC(=O)N[C@@H](c1ccccc1)[C@]1(C)C[C@H]1[C@@H](C)C(=O)Nc1ccc2ccccc2c1`, the AC50 is 0.398 µM (active).
With `CC(=O)OC[C@@H]1O[C@@H](O/N=C2/C[C@@H](O)[C@@H](O)[C@@H]3[C@@H]4C(=O)N(C5CCCCC5)C(=O)[C@H]4CC[C@H]23)[C@H](OC(C)=O)[C@H](OC(C)=O)[C@@H]1OC(C)=O`, the activity, negative = inhibition is 9.71% [at 11.4 µM].
Still for that read-out and setting: for `COCC(=O)N1CCC2(CC1)CN(C(c1ccccc1)c1ccccc1)C2` the value was -8.51%; for `O=C(NC1CCCc2ccccc21)c1ccc(=O)[nH]c1` (stereo unspecified), -15.8%.
Consider `Cc1ccc(N=CC2=C(O)CC(c3ccco3)CC2=O)cc1` (stereo unspecified), for which the AC50 is 7.94 µM (active).

The record behind these values is PubChem BioAssay AID1851 (National Center for Advancing Translational Sciences (NCATS), 2009).
